This is an account of results in PubChem BioAssay (EPA / NIEHS).

Holding throughout (details): mRNA level, 48 h; actives raise or lower the signal
Read-out in test [1]: Cytochrome P450 3A4 (Homo sapiens) (UniProt P08684)
The experiment in a line: LTEA_HepaRG_CYP3A4: Life Technologies and Expression Analysis (LTEA) Assay for CYP3A4 using HepaRG (AID 2283487). An outline of the steps: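 In a human hepatic line (HepaRG), duplicate wells were treated 48 h with up to 100 uM chemical in half-log dilutions. Endpoint: CYP3A4 mRNA induction or loss relative to 0.5% DMSO vehicle, by qRT-PCR.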

Read-out in test [2]: DNA damage-inducible transcript 3 (DDIT3), DDIT3 (gene 1649)
Nature of the test: LTEA_HepaRG_DDIT3: Life Technologies and Expression Analysis (LTEA) Assay for DNA damage-inducible transcript 3 (DDIT3) using HepaRG (AID 2283488). The gist of the method: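 Eight-point concentration-response (100 uM highest, half-log dilutions) in HepaRG, 48 h, duplicate wells. Endpoint: qRT-PCR mRNA, normalized (ACTB, GAPDH, POLR2A), bidirectional fitting with DMSO as baseline.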

Read-out in test [3]: Pro-epidermal growth factor (Homo sapiens) (UniProt P01133)
The experiment in a line: LTEA_HepaRG_EGF: Life Technologies and Expression Analysis (LTEA) Assay for Epidermal growth factor (EGF) using HepaRG (AID 2283489). An outline of the steps: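 EGF expression changes in human HepaRG cells are scored by bidirectional fitting relative to 0.5% DMSO controls. Chemicals are tested at eight half-log concentrations up to 100 uM for 48 h in serum-free induction medium.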

Read-out in test [4]: Early growth response protein 1 (EGR1) transcription factor, EGR1 (gene 1958)
Nature of the test: LTEA_HepaRG_EGR1: Life Technologies and Expression Analysis (LTEA) Assay for Early growth response protein 1 (EGR1) transcription factor using HepaRG (AID 2283490). An outline of the steps:
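EGR1 transcript levels quantified by qRT-PCR (Fluidigm arrays) against three housekeeping genes after 48 h chemical exposure of HepaRG cells. Eight-point half-log series topping at 100 uM, 0.5% DMSO vehicle, analyzed for gain or loss.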

Read-out in test [5]: Ezrin (EZR), EZR (gene 7430)
The experiment in a line: LTEA_HepaRG_EZR: Life Technologies and Expression Analysis (LTEA) Assay for Ezrin (EZR) using HepaRG (AID 2283491). The gist of the method:
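Gain or loss of EZR mRNA is scored relative to 0.5% DMSO in human HepaRG cultures treated 48 h with test chemicals in duplicate, eight half-log concentrations from 100 uM.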

Read-out in test [6]: Cytochrome P450 3A7 (Homo sapiens) (UniProt P24462)
Nature of the test: LTEA_HepaRG_CYP3A7: Life Technologies and Expression Analysis (LTEA) Assay for CYP3A7 using HepaRG (AID 2283492). An outline of the steps:
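Cells were thawed, plated, cultured 48 h, then treated for a further 48 h with chemicals (eight-point half-log series from 100 uM, 0.5% DMSO). RNA was isolated and CYP3A7 expression quantified by qRT-PCR normalised to ACTB, GAPDH and POLR2A.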

Read-out in test [7]: CYP3A5 (gene 1577)
The experiment in a line: LTEA_HepaRG_CYP3A5: Life Technologies and Expression Analysis (LTEA) Assay for CYP3A5 using HepaRG (AID 2283493). The gist of the method: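 Readout was CYP3A5 mRNA by qRT-PCR. HepaRG cultures were exposed for 48 h in serum-free induction medium to chemicals at up to 100 uM, and responses were fitted in both directions relative to DMSO vehicle.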

Read-out in test [8]: Fatty Acid-Binding Protein 1 (FABP1), FABP1 (gene 2168)
Nature of the test: LTEA_HepaRG_FABP1: Life Technologies and Expression Analysis (LTEA) Assay for Fatty Acid-Binding Protein 1 (FABP1) using HepaRG (AID 2283494). The gist of the method: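 FABP1 expression by TaqMan qRT-PCR, normalised to three housekeeping genes, in HepaRG cells after 48 h chemical treatment. Eight-point half-log series topping at 100 uM in 0.5% DMSO, duplicates; gain or loss fitted relative to vehicle.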

Read-out in test [9]: Cytochrome P450 4A22 (Homo sapiens) (UniProt Q5TCH4)
The experiment in a line: LTEA_HepaRG_CYP4A22: Life Technologies and Expression Analysis (LTEA) Assay for Cytochrome P450 4A22 (CYP4A22) using HepaRG (AID 2283495). The gist of the method: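 Cryopreserved HepaRG cells, plated and cultured 48 h, then switched to serum-free induction medium and treated 48 h (duplicates, up to 100 uM, half-log steps, 0.5% DMSO). Expression change of CYP4A22 was fitted bidirectionally against vehicle.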

Read-out in test [10]: Cytochrome P450 7A1 (Homo sapiens) (UniProt P22680)
Nature of the test: LTEA_HepaRG_CYP7A1: Life Technologies and Expression Analysis (LTEA) Assay for Cytochrome P450 7A1 (CYP7A1) using HepaRG (AID 2283496). An outline of the steps: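 Using 0.5% DMSO as vehicle and baseline, chemicals were tested in duplicate over an 8-point range from 100 uM on HepaRG cells for 48 h; qRT-PCR signals were normalised to ACTB, GAPDH and POLR2A.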

Calls of active or inactive are those of the source. Rule for the calls: active = hit-call score of the fitted dose curve at least 0.9, where 1 is the maximum; inactive = score below 0.9.

Cytochrome P450 3A4 (Homo sapiens), sequence (P08684 whole entry, looked up): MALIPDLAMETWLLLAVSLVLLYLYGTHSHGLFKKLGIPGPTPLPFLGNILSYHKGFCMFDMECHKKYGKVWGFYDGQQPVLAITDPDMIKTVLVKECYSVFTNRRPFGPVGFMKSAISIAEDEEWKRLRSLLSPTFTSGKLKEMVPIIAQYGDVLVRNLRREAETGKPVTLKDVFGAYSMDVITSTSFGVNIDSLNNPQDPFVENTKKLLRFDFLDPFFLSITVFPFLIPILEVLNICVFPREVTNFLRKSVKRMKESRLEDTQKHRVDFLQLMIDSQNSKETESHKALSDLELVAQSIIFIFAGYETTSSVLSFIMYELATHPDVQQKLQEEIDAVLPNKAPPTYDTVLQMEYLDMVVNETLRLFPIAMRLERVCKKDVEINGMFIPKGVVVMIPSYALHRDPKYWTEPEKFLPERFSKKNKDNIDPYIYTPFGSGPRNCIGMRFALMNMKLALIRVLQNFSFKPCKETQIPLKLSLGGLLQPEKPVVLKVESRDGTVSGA
Cytochrome P450 3A7 (Homo sapiens), sequence (P24462 whole entry, looked up): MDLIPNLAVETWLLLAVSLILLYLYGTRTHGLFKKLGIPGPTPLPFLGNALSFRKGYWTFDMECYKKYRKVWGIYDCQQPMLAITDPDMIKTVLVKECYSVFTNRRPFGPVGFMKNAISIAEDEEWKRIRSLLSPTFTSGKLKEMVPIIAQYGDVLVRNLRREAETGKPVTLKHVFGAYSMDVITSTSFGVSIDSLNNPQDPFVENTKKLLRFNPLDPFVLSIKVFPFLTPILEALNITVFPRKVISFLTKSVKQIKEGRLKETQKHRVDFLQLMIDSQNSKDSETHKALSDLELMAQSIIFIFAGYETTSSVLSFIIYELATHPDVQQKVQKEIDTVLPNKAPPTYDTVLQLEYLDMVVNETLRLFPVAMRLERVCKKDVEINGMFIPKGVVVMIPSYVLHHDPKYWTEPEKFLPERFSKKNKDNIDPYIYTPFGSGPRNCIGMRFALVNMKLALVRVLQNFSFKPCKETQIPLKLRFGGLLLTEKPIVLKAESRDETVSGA

On to `O=C(N[C@@H](c1ccccc1)[C@@H]1CCCCN1)c1cccc(C(F)(F)F)c1Cl`, for which the AC50 (in general, the concentration giving half of the maximal activity seen) in test [1] is 86.9 µM (active); in test [2] it was 50 µM (active); in [4], 83.3 µM (active); in test [7] it was 90.6 µM (active); in [8], 33.2 µM (active); in [9], 23.1 µM (active). In addition, the AC50 in [10] is 21.3 µM (active). Also, the compound was called inactive in test [3], in test [5] and in [6].

Turning to `O=C(O)c1cccnc1`, the result in test [1], in [2], in [3], in test [4], in [5] and in test [6] was inactive. In addition, the outcome in [7], in test [8], in test [9] and in [10] was inactive.

In the case of `CCCC[C@H]1CN(CC2CCOCC2)C(=O)OC12CCN(C1(C)CCN(C(=O)c3c(C)ncnc3C)CC1)CC2`, the compound was classed as inactive in [1], in test [2], in test [4], in test [5], in test [6] and in test [7]. Moreover, the compound was called inactive in [8], in test [9] and in test [10].

Turning to `NCCOCCOCCN`, the compound was classed as inactive in test [1], in test [2], in [3], in [4], in [5] and in test [6]. For the same compound, the call in [7], in test [8], in test [9] and in [10] was inactive.

On to `CC(N)=O`, for which the call in [1], in test [2], in test [4], in test [5], in test [6] and in test [7] was inactive. Also, the compound was called inactive in [8], in test [9] and in test [10].

As for `CO[C@@H]1COCC[C@@H]1N[C@@H]1CC[C@@](C(=O)N2CCc3ncc(C(F)(F)F)cc3C2)(C(C)C)C1`, the outcome in test [1], in test [2], in test [3], in test [4], in [5] and in test [6] was inactive. Also, the compound was called inactive in test [7], in [8], in test [9] and in test [10].

Regarding `O=C(O)c1[nH]n(-c2ccc(S(=O)(=O)O)cc2)c(=O)c1N=Nc1ccc(S(=O)(=O)O)cc1`, the result in [1], in test [2], in [3], in [4], in test [5] and in [6] was inactive. For the same compound, the compound was called inactive in test [7], in test [8], in test [9] and in test [10].

On to `C/C=C/C=C/C(=O)O`, for which the outcome in [1], in [2], in [4], in [5], in test [6] and in [7] was inactive. Further, the result in [8] was inactive.

On to `S=c1[nH]c2ccccc2s1`, for which the result in test [1], in [2], in test [3], in [4], in test [5] and in [6] was inactive. The compound was classed as inactive in test [7], in test [8], in test [9] and in test [10].

On to `CC(C)OC(=O)C(C)(C)Oc1ccc(C(=O)c2ccc(Cl)cc2)cc1`, for which the result in [1], in test [2], in [3], in [4], in test [6] and in test [7] was inactive. Moreover, in [10], the compound was classed as inactive. Further, the AC50 is 0.536 µM (active) in test [5], 50 µM (active) in test [8] and 2.19 µM (active) in [9].

Turning to `Cc1cn([C@H]2C=C[C@@H](CO)O2)c(=O)[nH]c1=O`, the outcome in [1], in test [2], in test [4], in [5], in test [6] and in test [7] was inactive. Also, the result in [8], in test [9] and in [10] was inactive.

On to `COc1ccc(OC(F)(F)F)cc1CN[C@H]1CCCN[C@H]1c1ccccc1`, for which the half-maximal activity concentration (AC50) in [1] was 91.9 µM (active); in test [2] it was 72.8 µM (active); in test [3], 50 µM (active); in test [4], 86.6 µM (active); in [7], 78.5 µM (active); in test [8], 77.9 µM (active). For the same compound, the AC50 in test [9] was 15.8 µM (active). Besides, the result in test [5], in test [6] and in test [10] was inactive.

Consider `CCCC(=O)O`, for which the outcome in test [1], in test [2], in test [3], in test [4], in test [5] and in [6] was inactive. The call in test [7], in test [8], in test [9] and in test [10] was inactive.

Take `NC1CCCCC1`: the call in test [1], in [2], in test [3], in test [4], in [5] and in test [6] was inactive. Also, the call in [7], in test [8], in [9] and in [10] was inactive.

On to `CC(=O)O`, for which the result in [1], in test [2], in [3], in [4], in [5] and in test [6] was inactive. In addition, the compound was called inactive in test [7], in test [8], in [9] and in test [10].

For `CC(COCC(C)OC(=O)c1ccccc1)OC(=O)c1ccccc1` (configuration not stated), the result in test [1], in test [2], in test [4], in test [5], in test [6] and in [7] was inactive. The outcome in test [8], in test [9] and in [10] was inactive.

For the compound `CCC(C)N(C)C(=O)c1cc2ccccc2c(-c2ccccc2Cl)n1` (configuration not stated), the AC50 is 3.23 µM (active) in [1]; 46.6 µM (active) in [2]; 31.8 µM (active) in test [7]; 13 µM (active) in test [8]; 13.1 µM (active) in [9]. Moreover, the call in [4], in test [5], in test [6] and in test [10] was inactive.

For the compound `NC=O`, the call in [1], in [2], in [3], in test [4], in [5] and in test [6] was inactive. Besides, the outcome in [7], in [8], in test [9] and in [10] was inactive.

For the compound `Cc1occc(=O)c1O`, the result in test [1], in test [2], in test [3], in test [4], in [5] and in test [6] was inactive. The outcome in [7], in [8], in [9] and in test [10] was inactive.

On to `CCc1cc(C2=C(C(=O)O)N(c3ccccc3C(F)(F)F)S(=O)(=O)c3ccccc32)cc2c1OCO2`, for which the AC50 was 0.679 µM (active) in test [1]; 82.1 µM (active) in test [2]; 9.92 µM (active) in test [4]; 0.645 µM (active) in test [6]; 41 µM (active) in test [9]; 72.2 µM (active) in test [10]. The compound was classed as inactive in [3], in [5], in [7] and in test [8].
